Screening data deposited in PubChem BioAssay by several laboratories.
The list is not random: actives were taken first. Their share in the collection is about 1.6%.
Myeloid diff MLP – promotes myeloid progenitor differentiation; ER-HoxA9 myeloid progenitors, lysozyme-GFP differentiation, flow cytometry; calls only at 10 µM; 1% of 360,000 active; AID 624256;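 active = normalized GFP-positive differentiation at or above the plate's own cutoff, the solvent-only control mean plus 3 SD; inconclusive = no clear call, values can overlap the other calls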;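 note: cells exposed to compound for four days before flow analysis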
RAD54 branch – RAD54 (human) branch migration inhibition. inhibition, % at 10.4 µM. RAD54 Holliday junction branch migration, FAM/BHQ fluorescence. 0.14% of 360,000 active. Q92698;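 active = mean normalized replicate activity at least 40 and at least half of replicates scoring 40 or more; inconclusive = only one of the two criteria met; inactive = mean below 40 and under half of replicates reaching 40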;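 note: 0% = median of neutral control wells and 100% = median of positive control wells; inhibitors cause a drop in the FAM fluorescence signal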
Target sequence (Q92698 whole entry, looked up): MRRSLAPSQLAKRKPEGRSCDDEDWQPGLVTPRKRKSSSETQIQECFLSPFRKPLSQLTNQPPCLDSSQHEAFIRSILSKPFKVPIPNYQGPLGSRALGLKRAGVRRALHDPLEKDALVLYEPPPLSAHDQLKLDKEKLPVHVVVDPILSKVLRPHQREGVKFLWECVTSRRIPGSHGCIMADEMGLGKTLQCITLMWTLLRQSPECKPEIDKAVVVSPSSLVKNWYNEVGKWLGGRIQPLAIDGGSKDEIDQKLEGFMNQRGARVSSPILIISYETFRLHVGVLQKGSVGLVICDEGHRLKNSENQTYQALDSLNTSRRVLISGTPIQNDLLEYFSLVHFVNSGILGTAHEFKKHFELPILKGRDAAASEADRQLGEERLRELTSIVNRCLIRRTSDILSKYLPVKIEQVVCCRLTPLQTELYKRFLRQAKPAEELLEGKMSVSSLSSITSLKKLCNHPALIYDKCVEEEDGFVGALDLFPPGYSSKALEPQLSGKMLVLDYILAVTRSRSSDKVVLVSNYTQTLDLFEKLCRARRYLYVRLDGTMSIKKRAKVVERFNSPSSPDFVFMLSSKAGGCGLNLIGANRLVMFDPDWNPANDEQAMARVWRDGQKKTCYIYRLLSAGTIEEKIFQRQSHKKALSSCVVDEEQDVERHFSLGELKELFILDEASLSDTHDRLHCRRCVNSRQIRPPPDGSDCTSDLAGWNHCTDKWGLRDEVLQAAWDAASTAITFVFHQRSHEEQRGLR
ABCB6 inh MLPCN – inhibitors of human ABC transporter ABCB6. K562-ABCB6 porphyrin accumulation, flow cytometry, 1 h; stronger effect = lower value. fluorescence ratio to DMSO, % at 10 µM. 0.19% of 360,000 active;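 active = fluorescence ratio to DMSO below 75%, the collection mean minus 3 SD; inconclusive = too few cells collected in the well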;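 note: signal is porphyrin accumulated inside mitochondria; 100% equals median channel fluorescence of DMSO control wells; lower ratio means ABCB6 inhibition with less porphyrin fluorescence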
Glyco luc inh – blocks N-linked glycosylation in D54 reporter cells; D54 ERlucT glycosylation luciferase reporter, 24 h; percent of 100 nM tunicamycin response; reporter increase, % at 12.5 µM; 0.23% of 360,000 active; AID 588692;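 active = mean luciferase reporter signal, scaled so untreated is 0 and the glycosylation-blocking control 100, at or above a set limit in every replicate; inconclusive = mean reaches the limit but not every replicate does; inactive = mean below the limit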;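 note: luciferase carries N-glycosylation sites so blocking glycosylation raises the light; 0% = median of neutral control wells and 100% = median of 100 nM tunicamycin wells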
Vif inh – blocks HIV Vif function. HEK293T cells, Vif self-association by quenched fluorescence, imaging, 24 h. inhibition, % at 7.49 µM. 0.35% of 340,000 active. AID 602346; in the data active = inhibition above about 50%, passing the limit was not always enough; inconclusive = no clear call, values can overlap the other calls; inactive = below about 31%
Starred values were filed as active, the others as inactive.

For Cc1ccc(-c2cc(C(=O)NCc3ccccn3)c3ccccc3n2)cc1 the results were Myeloid diff MLP inactive, RAD54 branch 5, ABCB6 inh MLPCN 101, Glyco luc inh 1 and Vif inh 59*.
`Cc1nn(Cc2cccc(C(=O)NN)c2)c(C)c1Cl` gave Myeloid diff MLP active, RAD54 branch -11, ABCB6 inh MLPCN 96, Glyco luc inh 1 and Vif inh -1.
`O=C(C[C@@H]1C[C@H]2c3cc(NC(=O)CC4CC4)ccc3O[C@H]2[C@H](CO)O1)NCc1ccc2c(c1)OCO2` gave RAD54 branch 2.
For C[C@@H]1CCCCO[C@@H](CN(C)CC2CC2)[C@@H](C)CN([C@H](C)CO)C(=O)c2cc(NS(C)(=O)=O)ccc2O1 the results were RAD54 branch 9.
Screening CCc1nnc(NC(=O)CSc2nccn2-c2cccc(C)c2)s1 returned Myeloid diff MLP active, RAD54 branch 5, ABCB6 inh MLPCN 97, Glyco luc inh -1 and Vif inh 13.
For CC(C)CC#Cc1cnc2c(c1)C(=O)N([C@@H](C)CO)C[C@@H](C)[C@@H](CN(C)C(=O)c1ccc(F)cc1)O2 the results were RAD54 branch -5.
Screening O=C(/C=C/c1ccc([N+](=O)[O-])cc1)/C=C/c1ccco1 returned Myeloid diff MLP inactive, RAD54 branch -2, ABCB6 inh MLPCN 110, Glyco luc inh 31* and Vif inh -23.
Screening CO[C@H]1CN(C)C(=O)c2ccc(NC(C)=O)cc2OC[C@@H](C)N(Cc2ccccc2F)C[C@H]1C returned RAD54 branch 1.
For COCC(=O)N[C@@H]1C=C[C@H](CC(=O)NCc2ccc(Cl)cc2)O[C@H]1CO the results were RAD54 branch 1.
For O=S(=O)(Nc1nc2ccccc2nc1NCc1ccco1)c1ccc(F)cc1 the results were Myeloid diff MLP inactive, ABCB6 inh MLPCN 112, Glyco luc inh 1 and Vif inh 0.
Screening O=C(Nc1cc(Cl)ccc1-n1cncn1)c1ccc([N+](=O)[O-])s1 returned Myeloid diff MLP active, RAD54 branch -16, ABCB6 inh MLPCN 207 and Glyco luc inh -2.
For CCCCCCC(=O)N(O)C1CC(=O)N(c2ccc(Br)cc2)C1=O (stereo unspecified) the results were Myeloid diff MLP inactive, RAD54 branch 1, ABCB6 inh MLPCN 99, Glyco luc inh 68* and Vif inh 4.
Cc1c(Cl)cccc1NC(=S)N1CCN(Cc2ccc3c(c2)OCO3)CC1 was read as Myeloid diff MLP inactive, ABCB6 inh MLPCN 99, Glyco luc inh 3 and Vif inh 53*.
CC(=O)Nc1ccc(S(=O)(=O)NCC(=O)OCC(=O)NC23CC4CC(CC(C4)C2)C3)cc1 was read as Myeloid diff MLP inactive, RAD54 branch 2, ABCB6 inh MLPCN 96, Glyco luc inh 1 and Vif inh 75*.
`Cc1ccccc1NC(=S)N1CCN(Cc2ccc3c(c2)OCO3)CC1` gave Myeloid diff MLP inactive, RAD54 branch -5, ABCB6 inh MLPCN 99, Glyco luc inh 1 and Vif inh 2.
Screening O=C(Nc1ccccc1F)N[C@@H]1CC[C@H](CCNC(=O)C2CCC2)O[C@@H]1CO returned RAD54 branch -6.
Cc1cc(C(=O)Nc2cccc3c2O[C@@H](CN(C)S(=O)(=O)c2ccc(F)cc2)[C@H](C)CN([C@H](C)CO)C3=O)n(C)n1 was read as RAD54 branch -4.
Screening COC(=O)c1ccc(COc2ccccc2/C=N/NC(=O)c2cccnc2)cc1 returned Myeloid diff MLP inactive, RAD54 branch -2, ABCB6 inh MLPCN 97, Glyco luc inh 1 and Vif inh 3.
For COc1ccc(OC)c(S(=O)(=O)ON2C(=O)c3ccccc3C2=O)c1 the results were Myeloid diff MLP active, RAD54 branch -7, ABCB6 inh MLPCN 105, Glyco luc inh 22 and Vif inh -2.
For C#CCSc1nnc(-c2cccc3ccccc23)o1 the results were Myeloid diff MLP active, ABCB6 inh MLPCN 106, Glyco luc inh -1 and Vif inh -1.
Screening COc1ccc([Si](C)(C)[C@@H]2[C@@H](CCO)O[C@]3(C(=O)N4c5c(cc(OC)cc53)C(C)=CC4(C)C)[C@H]2C)cc1 returned RAD54 branch 5.
For S=C(NC1CCCC1)NC1CCCC1 the results were Myeloid diff MLP inactive, ABCB6 inh MLPCN 94, Glyco luc inh 1 and Vif inh 53*.
`CC(C)C(c1nnnn1Cc1cccs1)N1CCN(C2CCCC2)CC1` (stereo unspecified) gave Myeloid diff MLP inactive, RAD54 branch -6, ABCB6 inh MLPCN 94, Glyco luc inh -4 and Vif inh 22.
O=C(Nc1cccc(F)c1)c1cc(S(=O)(=O)N2CCOCC2)ccc1N1CCCC1 was read as Myeloid diff MLP inactive, RAD54 branch -11, ABCB6 inh MLPCN 98, Glyco luc inh 28* and Vif inh 3.
`Cc1ccccc1Cn1c(=O)n(-c2ccccc2)c(=O)c2ccc(C(=O)NCc3ccco3)cc21` gave Myeloid diff MLP inactive, RAD54 branch 1, ABCB6 inh MLPCN 104, Glyco luc inh -1 and Vif inh 0.
`CCOC(=O)c1c(NC(C)=O)sc2c1CCC(C=NCCCN(CC)CC)=C2Sc1ccccc1` gave Myeloid diff MLP active, RAD54 branch 8, ABCB6 inh MLPCN 89, Glyco luc inh 2 and Vif inh -17.
Screening CCC(C)c1ccccc1NC(=O)COC(=O)c1ccc2[nH]c3c(c2c1)CCCC3 (stereo unspecified) returned Myeloid diff MLP active, ABCB6 inh MLPCN 83, Glyco luc inh 14 and Vif inh -2.
Screening Nc1nnc(SCC(=O)c2ccccc2)s1 returned Myeloid diff MLP inactive, RAD54 branch 4, ABCB6 inh MLPCN 99, Glyco luc inh 1 and Vif inh -6.
Screening O=C(N/N=C/c1ccc(O)cc1O)C(=O)N/N=C/c1ccc(O)cc1O returned Myeloid diff MLP inactive, RAD54 branch -14, ABCB6 inh MLPCN 96, Glyco luc inh 3 and Vif inh 62*.
`C[C@@H]1CN([C@H](C)CO)S(=O)(=O)c2ccc(C#Cc3ccccn3)cc2O[C@@H]1CN(C)C(=O)C1CC1` gave RAD54 branch -9.
O=C([C@H]1[C@H](CO)[C@H]2Cn3c(ccc(C4=CCCC4)c3=O)[C@@H]1N2C(=O)c1ccncc1)N1CCOCC1 was read as RAD54 branch 6.
COC(=O)c1ccc2c(=O)n(Cc3ccco3)c(SCC(=O)Nc3cc(C)on3)nc2c1 was read as Myeloid diff MLP inactive, ABCB6 inh MLPCN 86, Glyco luc inh 62* and Vif inh 53*.
